Assay results reported in PubChem BioAssay.
For some assays here: Results with a measured potency or affinity are listed apart. Active and inactive are the calls of the source. Unless noted, the rule behind the calls is not given here.

Legend:
[1] = antimalarial activity against Dd2 strain (AID 2302;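 active = growth inhibition above 50% at the single 2 µM test dose, taken to imply half-maximal potency below 2 µM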;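 note: 0% = DMSO untreated growth and 100% = chloroquine plus artemisinin killed control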); conditions: P. falciparum Dd2 in RBCs, LDH growth readout, 72 h; at 2 µM; stronger effect = higher value
[2] = human hepatoma cell viability loss – ATP luminescence, cytotoxicity control for P. falciparum antimalarial project, primary screen (AID 2303;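 active = inhibition above 50%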;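 note: 0% = DMSO wells and 100% = digitonin-killed cells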); conditions: HepG2 viability, 24-48 h, at 10 µM, stronger effect = higher value
[3] = molecular target: L-lactate dehydrogenase (Plasmodium falciparum (isolate CDC / Honduras)) (UniProt Q27743); experiment: PfLDH activity inhibition – cell lysate, 3D7 strain, counter-screen for P. falciparum growth inhibition project (AID 2304);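 note: 0% = vehicle and 100% = reference inhibitor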; conditions: P. falciparum 3D7 crude extract, LDH APAD/NBT absorbance; at 2 µM; stronger effect = higher value
Sequence of L-lactate dehydrogenase (Plasmodium falciparum (isolate CDC / Honduras)) (Q27743 whole entry, looked up): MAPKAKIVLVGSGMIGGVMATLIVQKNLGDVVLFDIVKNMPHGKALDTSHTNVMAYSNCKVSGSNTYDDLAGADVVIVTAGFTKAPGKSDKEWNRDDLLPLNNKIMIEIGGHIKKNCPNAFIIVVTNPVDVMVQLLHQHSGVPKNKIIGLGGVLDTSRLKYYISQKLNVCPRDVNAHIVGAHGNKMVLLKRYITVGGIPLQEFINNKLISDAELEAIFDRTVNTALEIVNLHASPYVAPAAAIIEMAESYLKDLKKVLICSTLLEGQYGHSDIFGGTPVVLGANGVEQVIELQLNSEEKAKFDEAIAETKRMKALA

[4] = inhibition of 3D7 malaria parasite growth – strain 3D7 (AID 2306);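 note: 0% = DMSO wells and 100% = chloroquine plus artemisinin control wells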; conditions: P. falciparum 3D7 erythrocytic growth, LDH absorbance, 72 h; at 2 µM; stronger effect = higher value
[5] = molecular target: Calcium-dependent protein kinase 1 (Plasmodium falciparum (isolate 3D7)) (UniProt P62344); experiment: PfCDPK1 kinase inhibitors, biochemical, TCAMS library (AID 1159585; cut-off not given, nearly all actives have IC50 up to about 0.98 µM;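 note: inhibitors leave more ATP so luminescence rises with inhibition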); conditions: recombinant PfCDPK1, Kinase-Glo ATP depletion luminescence
Sequence of Calcium-dependent protein kinase 1 (Plasmodium falciparum (isolate 3D7)) (P62344 whole entry, looked up): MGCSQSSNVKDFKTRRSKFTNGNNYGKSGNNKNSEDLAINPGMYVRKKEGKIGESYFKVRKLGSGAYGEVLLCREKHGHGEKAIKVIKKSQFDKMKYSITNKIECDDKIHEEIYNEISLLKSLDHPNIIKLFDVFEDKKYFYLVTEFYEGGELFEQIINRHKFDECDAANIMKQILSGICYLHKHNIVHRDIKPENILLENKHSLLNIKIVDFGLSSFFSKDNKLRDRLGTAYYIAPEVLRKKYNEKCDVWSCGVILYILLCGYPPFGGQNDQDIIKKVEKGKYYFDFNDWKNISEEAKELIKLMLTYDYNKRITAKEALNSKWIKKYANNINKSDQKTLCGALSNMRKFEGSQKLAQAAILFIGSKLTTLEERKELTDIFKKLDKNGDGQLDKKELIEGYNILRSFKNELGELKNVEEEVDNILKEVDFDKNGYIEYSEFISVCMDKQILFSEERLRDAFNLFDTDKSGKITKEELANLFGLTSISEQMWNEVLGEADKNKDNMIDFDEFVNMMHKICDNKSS

[6] = molecular target: Plasmodium falciparum protein kinase 6 (PK6, PF3D7_1337100) (UniProt Q8IDW1); experiment: PfPK6 kinase inhibitors, biochemical, TCAMS library (AID 1159586); conditions: recombinant PfPK6, Kinase-Glo ATP depletion luminescence
Sequence of Plasmodium falciparum protein kinase 6 (PK6, PF3D7_1337100) (Q8IDW1 1-305): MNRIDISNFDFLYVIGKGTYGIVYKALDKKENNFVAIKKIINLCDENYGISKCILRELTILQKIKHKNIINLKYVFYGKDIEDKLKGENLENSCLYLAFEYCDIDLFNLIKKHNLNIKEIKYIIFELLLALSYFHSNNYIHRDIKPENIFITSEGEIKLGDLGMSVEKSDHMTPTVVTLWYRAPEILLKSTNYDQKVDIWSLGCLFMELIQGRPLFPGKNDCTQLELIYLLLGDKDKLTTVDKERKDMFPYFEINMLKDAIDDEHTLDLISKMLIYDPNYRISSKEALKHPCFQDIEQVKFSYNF

[7] = molecular target: Protein kinase 7 (PK7), Plasmodium falciparum 3D7 (PF3D7_0213400) (UniProt Q7YTF7); experiment: inhibition of Plasmodium PK7 catalytic activity – biochemical, TCAMS antimalarial set, Kinase-Glo luminescence (AID 1159587); conditions: recombinant PfPK7, Kinase-Glo ATP depletion luminescence
Sequence of Protein kinase 7 (PK7), Plasmodium falciparum 3D7 (PF3D7_0213400) (Q7YTF7 1-343): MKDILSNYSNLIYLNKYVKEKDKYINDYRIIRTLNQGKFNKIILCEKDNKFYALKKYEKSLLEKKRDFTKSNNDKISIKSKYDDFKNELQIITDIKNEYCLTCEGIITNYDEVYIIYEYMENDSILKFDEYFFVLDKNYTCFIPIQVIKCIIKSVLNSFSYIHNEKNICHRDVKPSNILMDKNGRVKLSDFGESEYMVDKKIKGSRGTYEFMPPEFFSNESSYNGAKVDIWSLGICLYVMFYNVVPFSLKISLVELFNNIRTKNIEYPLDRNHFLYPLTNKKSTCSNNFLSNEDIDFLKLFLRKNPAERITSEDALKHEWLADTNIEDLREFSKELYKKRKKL

[8] = molecular target: Calcium-dependent protein kinase 4 (Plasmodium falciparum (isolate 3D7)) (UniProt Q8IBS5); experiment: PfCDPK4 kinase inhibitors, biochemical, TCAMS library (AID 1159588; cut-off not given, nearly all actives have IC50 up to about 0.91 µM); conditions: recombinant PfCDPK4, Kinase-Glo ATP depletion luminescence
Sequence of Calcium-dependent protein kinase 4 (Plasmodium falciparum (isolate 3D7)) (Q8IBS5 whole entry, looked up): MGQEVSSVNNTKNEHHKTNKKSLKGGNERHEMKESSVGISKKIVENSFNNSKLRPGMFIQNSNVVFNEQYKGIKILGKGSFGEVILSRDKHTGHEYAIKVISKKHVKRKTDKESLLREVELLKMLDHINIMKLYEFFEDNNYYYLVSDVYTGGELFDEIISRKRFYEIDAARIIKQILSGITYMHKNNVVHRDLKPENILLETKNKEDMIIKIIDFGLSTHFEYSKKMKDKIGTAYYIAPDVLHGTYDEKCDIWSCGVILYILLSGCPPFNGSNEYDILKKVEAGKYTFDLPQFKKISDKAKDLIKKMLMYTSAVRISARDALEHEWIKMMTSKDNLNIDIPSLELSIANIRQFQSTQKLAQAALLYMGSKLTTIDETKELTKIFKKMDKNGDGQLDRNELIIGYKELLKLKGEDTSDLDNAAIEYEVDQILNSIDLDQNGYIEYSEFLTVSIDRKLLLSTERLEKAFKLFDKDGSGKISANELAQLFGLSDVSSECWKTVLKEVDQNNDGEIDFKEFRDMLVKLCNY

FC(F)(F)c1ccc2nccc(NN=CC=Cc3ccccc3)c2c1
active: growth inhibition [4] 82%
inactive: growth inhibition [1] 9% | inhibition [2] -4% | inhibition [3] -1% | outcome [5] | outcome [6] | outcome [7] | outcome [8]

c1ccc(CSC2=NNC(c3ccccn3)S2)cc1 (stereo not given)
inactive: inhibition [2] 6% | inhibition [3] 0% | outcome [5] | outcome [6] | outcome [7] | outcome [8]
active: growth inhibition [1] 65% | growth inhibition [4] 80%

O=C(Cc1cccs1)NCC(c1ccccc1Cl)c1c[nH]c2ccccc12 (stereo not given)
active: growth inhibition [1] 56% | growth inhibition [4] 91%
inactive: inhibition [2] 12% | inhibition [3] 1% | outcome [5] | outcome [6] | outcome [7] | outcome [8]

COc1cc2nc(N3CCC(CNC(=O)c4ccc(-c5ccc(C(F)(F)F)cc5)cc4)CC3)nc(N)c2cc1OC
active: growth inhibition [1] 100% | inhibition [2] 94% | growth inhibition [4] 100%
inactive: inhibition [3] 3% | outcome [5] | outcome [6] | outcome [7] | outcome [8]

COC(=O)c1ccc2nc(-c3ccc(C(=O)NC4CCN(Cc5ccccc5)CC4)s3)[nH]c2c1
active: growth inhibition [1] 71% | growth inhibition [4] 99%
inactive: inhibition [2] -7% | inhibition [3] -4% | outcome [5] | outcome [6] | outcome [7] | outcome [8]

O=C(Nc1cccc(-c2nn3ccccc3c2-c2ccnc(Nc3ccccc3)n2)c1)c1c(F)cccc1F
inactive: inhibition [3] -6% | outcome [5] | outcome [6] | outcome [7] | outcome [8]
active: growth inhibition [1] 98% | inhibition [2] 69% | growth inhibition [4] 98%

CNC(=O)c1cnc(Nc2ccc(OCC(O)CN(C)C)cc2)nc1Nc1cccc(Br)c1 (stereo not given)
inactive: inhibition [3] -5% | outcome [5] | outcome [6] | outcome [7] | outcome [8]
active: growth inhibition [1] 100% | inhibition [2] 68% | growth inhibition [4] 102%

O=C(NC1CCN(CCC(NC(=O)c2ccccc2)c2ccc(Cl)c(Cl)c2)CC1)c1ccc(Cl)cc1 (stereo not given)
inactive: growth inhibition [1] 36% | inhibition [2] 17% | inhibition [3] -2% | outcome [5] | outcome [6] | outcome [7] | outcome [8]
active: growth inhibition [4] 97%

CCOC(=O)c1ccc(NC(=O)N[C@H]2CCN(CCCCCNC(=O)/C=C/c3ccc(Cl)c(Cl)c3)C2)cc1
active: growth inhibition [4] 98%
inactive: growth inhibition [1] 1% | inhibition [2] 21% | inhibition [3] -4% | outcome [5] | outcome [6] | outcome [7] | outcome [8]

Clc1ccc(Cc2nc3ccccc3[nH]2)cc1Cl
inactive: growth inhibition [1] 2% | inhibition [2] 5% | inhibition [3] 0% | outcome [5] | outcome [6] | outcome [7] | outcome [8]
active: growth inhibition [4] 98%

COc1ccc(-c2nc3c(N)nc(N)nc3nc2C(C)C)cc1
active: inhibition [2] 71% | growth inhibition [4] 96%
inactive: growth inhibition [1] -4% | inhibition [3] 6% | outcome [5] | outcome [6] | outcome [7] | outcome [8]

CCN(CC)CCN(Cc1ccc(-c2ccc(C(F)(F)F)cc2)cc1)C(=O)Cn1c(SCc2ccc(F)c(F)c2F)nc(=O)c2c1CCC2
active: growth inhibition [1] 96% | inhibition [2] 100% | growth inhibition [4] 91%
inactive: inhibition [3] -4% | outcome [5] | outcome [6] | outcome [7] | outcome [8]

Cc1cccc2[nH]c(-c3cccc(-c4ccc(NC(=O)NCc5ccccc5)cc4)c3)nc12
active: growth inhibition [4] 101%
inactive: growth inhibition [1] 47% | inhibition [2] 35% | inhibition [3] -2% | outcome [5] | outcome [6] | outcome [7] | outcome [8]

CC(C)(C)c1ccc(CN2CCC(NC(=O)c3cc(-c4cccc(C(F)(F)F)c4)cs3)C2)cc1 (stereo not given)
active: growth inhibition [1] 85% | growth inhibition [4] 98%
inactive: inhibition [2] 24% | inhibition [3] -1% | outcome [5] | outcome [6] | outcome [7] | outcome [8]

O=C(CCCCCNC(=O)c1ccc(O)c(-c2ccc(Cl)c(Cl)c2)c1)NCCN1CCCC1
inactive: growth inhibition [1] 2% | inhibition [2] -6% | inhibition [3] -2% | outcome [5] | outcome [6] | outcome [7] | outcome [8]
active: growth inhibition [4] 90%

O=C(Cn1c(CCc2cccc(F)c2F)cc(=O)c2cccnc21)N(CCCn1ccnc1)Cc1ccc(-c2ccc(C(F)(F)F)cc2)cc1
inactive: growth inhibition [1] 47% | inhibition [2] 38% | inhibition [3] -3% | outcome [5] | outcome [6] | outcome [7] | outcome [8]
active: growth inhibition [4] 96%

O=C(/C=C/c1ccc([N+](=O)[O-])cc1)N1CCC(NS(=O)(=O)c2ccc(F)cc2)CC1
inactive: growth inhibition [1] -2% | inhibition [2] -7% | inhibition [3] -10% | outcome [5] | outcome [6] | outcome [7] | outcome [8]
active: growth inhibition [4] 96%

Cc1ccc(O)cc1Nc1ccnc2cc(-c3csc(CN(C)CCN(C)C)n3)ccc12
active: growth inhibition [1] 80% | growth inhibition [4] 101%
inactive: inhibition [2] 3% | inhibition [3] 4% | outcome [5] | outcome [6] | outcome [7] | outcome [8]

O=C(/C=C/c1ccc([N+](=O)[O-])cc1)N1CCC(NS(=O)(=O)c2ccc(Br)cc2)CC1
active: growth inhibition [4] 93%
inactive: growth inhibition [1] 5% | inhibition [2] 0% | inhibition [3] -4% | outcome [5] | outcome [6] | outcome [7] | outcome [8]

CC(C)c1ccc2c(c1)c(SC(C)(C)C)c(CC(C)(C)C#N)n2Cc1ccc(Cl)cc1
inactive: inhibition [2] -3% | inhibition [3] 8% | outcome [5] | outcome [6] | outcome [7] | outcome [8]
active: growth inhibition [1] 95% | growth inhibition [4] 96%

COC(=O)c1ccc(CCCNCC(O)c2cccc(C(F)(F)F)c2)cc1 (stereo not given)
inactive: inhibition [2] 0% | inhibition [3] 4% | outcome [5] | outcome [6] | outcome [7] | outcome [8]
active: growth inhibition [1] 88% | growth inhibition [4] 97%

COc1ccc(-c2ccc(NC(=O)c3ccc(Cl)cc3)cc2)cc1CN1CCNCC1
inactive: growth inhibition [1] 24% | inhibition [2] 14% | inhibition [3] 5% | outcome [5] | outcome [6] | outcome [7] | outcome [8]
active: growth inhibition [4] 99%

OCCN1CCN(Cc2ccc(-c3cccc(-c4nc5ccc(C(F)(F)F)cc5[nH]4)c3)cc2)CC1
inactive: inhibition [2] 29% | inhibition [3] 0% | outcome [5] | outcome [6] | outcome [7] | outcome [8]
active: growth inhibition [1] 83% | growth inhibition [4] 99%

CN1CCC(Oc2cc(CN3CC[C@H](NC(=O)c4ccc(Cl)c(Cl)c4)C3)ccc2I)C1 (stereo not given in full)
inactive: growth inhibition [1] 24% | inhibition [3] 1% | outcome [5] | outcome [6] | outcome [7] | outcome [8]
active: inhibition [2] 68% | growth inhibition [4] 97%

CCCC(C(=O)OCCN(CC)CC)(c1ccc(Cl)cc1)c1ccc(Cl)cc1
active: growth inhibition [1] 87% | growth inhibition [4] 91%
inactive: inhibition [2] 7% | inhibition [3] 2% | outcome [5] | outcome [6] | outcome [7] | outcome [8]

CC(C)c1ccc(NC(=O)NCC2CCCN(CCCCCNC(=O)/C=C/c3ccc(Cl)c(Cl)c3)C2)cc1 (stereo not given)
inactive: growth inhibition [1] 6% | inhibition [3] -13% | outcome [5] | outcome [6] | outcome [7] | outcome [8]
active: inhibition [2] 87% | growth inhibition [4] 98%

N#Cc1ccnc(-c2ccc(CNC3CCN(CC4Cn5c(=O)ccc6ccc(F)c4c65)CC3)cc2)c1 (stereo not given)
inactive: growth inhibition [1] 41% | inhibition [2] 24% | inhibition [3] 2% | outcome [5] | outcome [6] | outcome [7] | outcome [8]
active: growth inhibition [4] 88%

c1ccc(CNCCn2c(-c3ccc4c(c3)CCO4)nc3c(N4CCCC4)cccc32)cc1
active: growth inhibition [1] 85% | growth inhibition [4] 82%
inactive: inhibition [2] 9% | inhibition [3] -4% | outcome [5] | outcome [6] | outcome [7] | outcome [8]

O=C(NC1CCN(Cc2ccccc2)CC1)c1cc(C(=O)NC2CCN(Cc3ccccc3)CC2)cc(C(=O)NC2CCN(Cc3ccccc3)CC2)c1
active: growth inhibition [1] 100% | growth inhibition [4] 100%
inactive: inhibition [2] 13% | inhibition [3] 1% | outcome [5] | outcome [6] | outcome [7] | outcome [8]

Cc1cccc2[nH]c(-c3cccc(-c4cccc(NC(=O)C5CC(=O)Nc6ccccc65)c4)c3)nc12 (stereo not given)
active: growth inhibition [4] 85%
inactive: growth inhibition [1] 25% | inhibition [2] 13% | inhibition [3] 0% | outcome [5] | outcome [6] | outcome [7] | outcome [8]

O=C(/C=C/c1ccc(Cl)c(Cl)c1)N1CCC(CCCN2CCC(c3c[nH]c4ccc(O)cc34)CC2)CC1
inactive: inhibition [3] 1% | outcome [5] | outcome [6] | outcome [7] | outcome [8]
active: growth inhibition [1] 99% | inhibition [2] 60% | growth inhibition [4] 102%

CCCCCCNC(=O)C1Cc2c([nH]c3ccc(C)cc23)C2(CCN(Cc3ccccc3)CC2)N1 (stereo not given)
inactive: growth inhibition [1] 25% | inhibition [2] 25% | inhibition [3] 6% | outcome [5] | outcome [6] | outcome [7] | outcome [8]
active: growth inhibition [4] 84%

NC(N)=NCC=C(c1ccccc1)c1ccccc1
active: growth inhibition [1] 83% | growth inhibition [4] 94%
inactive: inhibition [2] 9% | inhibition [3] 1% | outcome [5] | outcome [6] | outcome [7] | outcome [8]

CCCn1c(SCC(=O)Nc2cc(C(F)(F)F)ccc2Cl)n[nH]c1=O
inactive: inhibition [2] -6% | inhibition [3] -2% | outcome [5] | outcome [6] | outcome [7] | outcome [8]
active: growth inhibition [1] 94% | growth inhibition [4] 96%

CCN(CCCN1CCCCC1)c1cc(C)nc(Nc2ccc(C)cc2Cl)n1
inactive: growth inhibition [1] 25% | inhibition [2] 44% | inhibition [3] 1% | outcome [5] | outcome [6] | outcome [7] | outcome [8]
active: growth inhibition [4] 93%

COc1cc(C2CCN(CCCCNC(=O)c3ccc(NC(=O)c4ccc(Cl)c(Cl)c4)cc3)CC2)ccc1OC(C)C
inactive: inhibition [2] 45% | inhibition [3] -5% | outcome [5] | outcome [6] | outcome [7] | outcome [8]
active: growth inhibition [1] 96% | growth inhibition [4] 101%

COc1ccc(-c2ccc(NC(=O)c3cccs3)cc2)cc1CN1CCCN(C)CC1
inactive: growth inhibition [1] 30% | inhibition [2] 31% | inhibition [3] 4% | outcome [5] | outcome [6] | outcome [7] | outcome [8]
active: growth inhibition [4] 100%

CN1CCN(CCCN(Cc2csc(-c3ccc(CNCc4ccccc4)cc3)n2)C(=O)Nc2cc(Cl)cc(Cl)c2)CC1
active: growth inhibition [4] 103%
inactive: growth inhibition [1] 45% | inhibition [2] 34% | inhibition [3] -2% | outcome [5] | outcome [6] | outcome [7] | outcome [8]

Cc1csc(-c2nonc2NC(=O)COc2ccccc2C(C)C)n1
active: growth inhibition [1] 85% | growth inhibition [4] 90%
inactive: inhibition [2] 14% | inhibition [3] -1% | outcome [5] | outcome [6] | outcome [7] | outcome [8]

Cc1cc(N[C@@H](CC(C)C)C(=O)NCc2cccs2)nc(NCCc2cccs2)n1
active: growth inhibition [4] 92%
inactive: growth inhibition [1] 13% | inhibition [2] -3% | inhibition [3] -4% | outcome [5] | outcome [6] | outcome [7] | outcome [8]
